# From PubChem BioAssay
# The entries come from a sample that favours hits as a whole.
# RT RNaseH block = HIV-1 RT RNase H inhibitors, primary screen, biochemical, fluorescence; Gag-Pol polyprotein (Human immunodeficiency virus type 1 group M subtype B (isolate …; RT-RNase H RNA/DNA duplex cleavage; inhibition, % at 10 µM; 65,000 tested, 1.9% active; AID 565, 2006; in the data active means inhibition above about 50%
# RmlC RmlD mix = RmlC and RmlD coupled enzyme inhibitors, primary screen, biochemical, 384-well, compound mixtures, retest; RmlC/RmlD coupled enzyme inhibition, 384-well mixture HTS; inhibition, % at 5.5 µM; 110,000 tested, 0.39% active; AID 1532, 2009; in the data active means inhibition above about 30%, passing the limit was not always enough; inconclusive means no clear call, values can overlap the other calls
# * = called active by the depositor; ? = inconclusive; nt = no result shown.
SMILES,RT RNaseH block,RmlC RmlD mix
COc1ccc(-c2csc(NCCc3nc4cc(Cl)c(Cl)cc4n3CCCO)n2)cc1,nt,7
N#CC1=C2SCN(Cc3ccco3)CN2C(=O)CC1c1cccc2ccccc12 (centres undefined),57*,7
Cc1ccc(NC(=O)c2cc(-c3cccc(O)c3)on2)cc1C,1,0
Cc1ccsc1C1NC(=O)c2c(sc3c2CCCC3)N1 (centres undefined),58*,-1
O=C(Cc1coc(-c2ccc(F)cc2)n1)N1CCOCC1,-18,11
CC(C)[C@@]1(NC(=O)[C@@H]2C=C3c4cccc5[nH]cc(c45)C[C@H]3N(C)C2)O[C@@]2(O)[C@@H]3CCCN3C(=O)[C@H](Cc3ccccc3)N2C1=O,55*,nt
COC(=O)/C=c1/sc2nc3ccccc3n2c1=O,-3,7
Cc1ccccc1C(=O)Nc1cccc(NC(=O)Cn2cnc3c(=O)n(C)c(=O)n(C)c32)c1,6,10
c1coc(CN(Cc2ccco2)c2ncnc3c2oc2ccccc23)c1,nt,-13
CCCCOC(=O)CSc1nc(N)c(C#N)c(-c2ccc(OCC)cc2)c1C#N,-10,-7
Cc1nn(Cc2ccccc2)c(C)c1NC(=O)c1cc2nc(-c3ccco3)cc(C(F)(F)F)n2n1,6,-34
CCCc1nccn1S(=O)(=O)c1cc(OC)ccc1OC,nt,9
O=C(NC1CC1)C1=C[C@@H](c2csc3ccccc23)C[C@@H](OCc2ccc(CO)cc2)O1,nt,-3
N#C/C(=C\c1cn(-c2ccccc2)nc1-c1cccnc1)c1nnc2n1CCCCC2,nt,-9
COC(=O)c1sc2ccccc2c1N,54*,-5
CN(C[C@@H](Cc1cccc2ccccc12)N(C[C@H](Cc1ccccc1)N(CCc1ccccc1)N=O)N=O)N=O,nt,2
C=C1CC2C(=O)N(Cc3cc(OC)ccc3OC)C(C(=O)OCC)(C(=O)OCC)C1N2C(=O)OC(C)(C)C (centres undefined),nt,-48
Cc1oc(C(=O)O)cc1CSCc1ccoc1C(=O)O,24,5
COc1ccc(N2CCCn3c2nc2c3c(=O)n(CCc3ccccc3)c(=O)n2C)cc1,-21,12
CSc1ccc(Cn2nnc(C(=O)Nc3ccc(C)c(C)c3)c2N)cc1,nt,5
O=C(O)c1ccccc1NCN1C(=O)C2CC=C(Cl)CC2C1=O (centres undefined),-9,37*
NC(=O)c1c(NC(=O)c2cccs2)sc2c1CCCCCC2,57*,-2
CCCSC1=C(C#N)C(c2cc(OC)ccc2OC)CC(=O)N1 (centres undefined),-45,12
COC(=O)CSC1=C(C#N)C(c2ccc(C(C)C)cc2)CC(=O)N1 (centres undefined),-9,-14
COc1ccc(-c2nnn(CC(=O)N(Cc3ccccc3Cl)C(C(=O)NCC3CCCO3)c3ccco3)n2)cc1OC (centres undefined),nt,5
SMILES,RT RNaseH block,RmlC RmlD mix
CCCCOc1ccccc1NC(=O)CC1Nc2ccccc2NC1=O (centres undefined),69*,-6
Cc1cc(NS(=O)(=O)c2ccc(NC(=O)Cc3cccs3)cc2)no1,-7,8
Cc1cccc(-c2nc(CN3CCCC(C(=O)NC4CCCCCC4)C3)c(C)o2)c1 (centres undefined),6,3
Cc1cc(C)cc(NC(=O)C2CCCN(c3nccc(C)n3)C2)c1 (centres undefined),-5,8
CC(C)CC(C(=O)Nc1ccc2c(c1)OCCO2)N1C(=O)c2ccccc2C1=O (centres undefined),3,-10
CCOC(=O)C1=C(CS(=O)(=O)c2ccc(F)c(C)c2)NC(=O)NC1c1ccc(O)c(O)c1 (centres undefined),24,10
O=c1oc2c(CN3CCOCC3)c(O)c(Cl)cc2c2c1CCC2,0,56*
CCCn1c(SCCc2ccccc2)nc2c1c(=O)[nH]c(=O)n2C,7,20
COc1ccc(C(=O)Nc2ccc(NC(=O)c3cnccn3)cn2)cc1,nt,-15
COc1ccc(CCNC(=O)COC(=O)c2ccco2)cc1OC,-6,7
CCOc1cc2[nH]c(=O)n(CCC(=O)NCCc3ccccc3)c(=O)c2cc1OCC,64*,5
Cc1ccc(SCCN2CCN(CC(C)C)CCC2=O)cc1,nt,-8
COc1ccc(CCNC(=O)COc2ccc(S(=O)(=O)NC(C)C)cc2Cl)cc1OC,nt,-14
CCCCN(CCCC)C(=O)c1nsnc1-c1ccccc1O,nt,-6
CCO[C@H]1OC(C(=O)N2CCN(Cc3ccc4c(c3)OCO4)CC2)=C[C@@H](C2CC2)[C@@H]1CCCO,nt,9
COc1cc2c(c(OC)c1CC=C(C)C)C[C@H](c1ccc(O)cc1O)CO2,nt,-12
S=c1[nH]nc(-c2ccco2)n1-c1cccc2ccccc12,54*,12
C/C=C/Cn1c(Br)nc2c1c(=O)[nH]c(=O)n2C,-8,-10
Cc1oc(C(=O)O)cc1CSCc1cc(C(=O)O)c(C)o1,51*,-10
CCCCOc1ccc(-c2c(C#N)c(N)nc(SCC(N)=O)c2C#N)cc1,63*,4
Cc1cccn2c(=O)c3cc(C(=O)N4CCc5ccccc54)n(C)c3nc12,-21,nt
CCOC(=O)c1cc(OC(=O)c2ccccc2)n(-c2ccccc2)n1,nt,-32
CCC(C)C(NC(=O)c1ccccc1NC(=O)c1ccc(OC)cc1)C(=O)NCc1ccco1 (centres undefined),55*,-9
CCn1c(COc2ccc3c(c2)CCCC3)nnc1SCC(=O)Nc1nccs1,62*,10
CN1CCN(Cc2c(O)ccc3c(-c4ccccc4)cc(=O)oc23)CC1,4,-6
SMILES,RT RNaseH block,RmlC RmlD mix
CN1Cc2cc(C(=O)c3cc(Cl)cc(CSc4ncccn4)c3O)cnc2NC1=O,59*,-1
CCOC(=O)c1cnn(-c2nc(SC)nc3sc4c(c23)CCC4)c1N,55*,13
O=C(NCCN1CCOCC1)c1ccc(F)cc1,nt,-2
CCCn1c(=O)c(C(=O)Nc2ccncc2)c(O)c2ccccc21,-9,nt
O=C(c1ccc2nc(-c3ccco3)c(-c3ccco3)nc2c1)N1CCN(c2ccccc2)CC1,76*,-4
CCOC(=O)Nc1ccc2c(c1)N(C(=O)N(CC)CC)c1ccccc1CC2,-5,nt
CC(=O)n1c2ccccc2c2c1c1ccccc1n2C,57*,-22
CC(=O)O[C@H]1CC[C@]2(C)[C@H]3CC=C4[C@@H]5[C@@H](C)[C@H](C)CC[C@]5(C(=O)O)CC[C@@]4(C)[C@]3(C)CC[C@H]2C1(C)C,nt,2
CCCCc1cc(=O)oc2c(CN(C)C)c(O)c(Cl)cc12,-10,70*
Cc1oc(/N=C/c2c(O)ccc3ccccc23)c(C#N)c1C,73*,nt
O=C(Nc1cccs1)OCCN1CCN(Cc2ccccc2)CCC1=O,nt,-10
CCCc1nc(SCC(=O)N2CCC(Cc3ccccc3)CC2)c2c(=O)n(C)c(=O)n(C)c2n1,-33,-6
COc1ccc(C2/C=C\CN(Cc3ccco3)CC(=O)N2Cc2ccc(F)cc2)cc1 (centres undefined),nt,0
Cn1nnnc1Sc1nc(-c2cccnc2)nc2ccccc12,-48,nt
C1CNCCNCCNCCN1,1,nt
CCOC(=O)CS(=O)(=O)c1nc(-c2ccc(F)cc2)cc(C(F)(F)F)n1,55*,-9
CCOC(=O)C1CCN(C(=O)C2CC(=O)N(c3ccc(C)cc3)C2)CC1 (centres undefined),-1,-3
O=C(c1ccc(CNS(=O)(=O)c2ccccc2)cc1)N1CCN(c2ccccn2)CC1,63*,nt
Cc1ccc(C(=O)Nc2nc(-c3cccnc3)cs2)o1,nt,-10
Cc1nc(N2CCN(C(c3ccccc3)c3ccccc3)CC2)[nH]c(=O)c1C,3,4
Cc1ccc2[nH]c3c(=O)n(CCN4CCOCC4)cnc3c2c1,nt,7
CCCc1cc(C(=O)Nc2cccc(C(C)=O)c2)no1,-7,3
CCOC(=O)c1c(N)sc(C(=O)N(C)C)c1C,-2,-7
N#CC1=C2SCC(O)(c3ccccc3)N2C(=O)CC1c1ccccc1 (centres undefined),-12,-15
Cc1nc2ccc(C(=O)O)cc2c2c1CC(C)S2 (centres undefined),63*,-1
